# Source: the supplement of paper PMC6522484
# ± gives the standard deviation of the averaged measurements.
# Key:
# [1] = test system: DLD1; assay: cell viability (CellTiter-Glo) relative to plate median (fraction of plate median); higher = more viable cells; details: 5 µM; treatment time 24 h; reporter: 7TFP
# Summary of the method: (§1)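 Colorectal cancer lines with stably integrated lentiviral TCF/Wnt firefly luciferase reporters received library compounds at a final 5 µM, 24 h after seeding into 384-well plates, for a 24 h exposure. Reported figures are plate-median-normalised firefly luciferase or CellTiterGlo luminescence per well. They average two independent replicates.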
# [2] = test system: HCT116; assay: as above; details: 5 µM; treatment time 24 h; reporter: TCF4/Wnt
# Summary of the method: as §1
# [3] = test system: SW480; assay: as above; details: 5 µM; treatment time 24 h; reporter: 7TFP
# Summary of the method: as §1
# [4] = test system: DLD1; assay: TCF/Wnt firefly luciferase reporter signal relative to plate median (fraction of plate median); higher = higher Wnt reporter signal; details: 5 µM; treatment time 24 h; reporter: 7TFP
# Summary of the method: as §1
# [5] = test system: SW480; assay: as above; details: 5 µM; treatment time 24 h; reporter: 7TFP
# Summary of the method: as §1
Compound,cell viability [1],cell viability [2],cell viability [3],TCF/Wnt firefly luciferase reporter signal [4],TCF/Wnt firefly luciferase reporter signal [5]
CC(=O)OCC1=C(C(=O)O)N2C(=O)[C@@H](NC(=O)Cc3cccs3)[C@H]2SC1,1.05 ± 0.021,1.06 ± 0.021,1.03 ± 0.028,0.953 ± 0.016,1 ± 0.028
CCc1nc(N)nc(N)c1-c1ccc(Cl)cc1,0.972 ± 0.082,0.999 ± 0.03,1.02 ± 0.021,1.1 ± 0.23,1.1 ± 0.042
CCOc1cccc(C(=O)c2ccc(O)c(O)c2O)c1,1.03,1.085 ± 0.0071,1.07 ± 0.021,1.04 ± 0.088,0.932 ± 0.019
CC(=O)O[C@H]1C[C@@H](OC(C)=O)C(C)(C)[C@@H]2C[C@@H](OC(C)=O)[C@@]3(C)C4=CC(=O)O[C@@H](c5ccoc5)[C@]4(C)CC[C@@H]3[C@@]12C,1.01 ± 0.018,1.15 ± 0.092,1.05 ± 0.057,0.976 ± 0.011,0.997 ± 0.033
CCOc1nc2cccc(C(=O)OC(C)OC(=O)OC3CCCCC3)c2n1Cc1ccc(-c2ccccc2-c2nn[nH]n2)cc1 (stereo not given),0.864 ± 0.052,0.959 ± 0.042,1.045 ± 0.0071,1.06 ± 0.2,1.07 ± 0.064
COc1ccc(CC(=O)c2ccc(O)cc2O)cc1,0.962 ± 0.054,0.955 ± 0.14,0.995 ± 0.036,1.13 ± 0.057,1.07 ± 0.078
Cc1cc(O)c(C=O)c(O)c1C(=O)O,0.939 ± 0.14,0.939 ± 0.064,0.957 ± 0.035,1.09 ± 0.14,0.9475 ± 0.0035
Cn1ccnc1S,0.997 ± 0.047,1.04 ± 0.021,0.981 ± 0.021,0.988 ± 0.088,0.95 ± 0.071
c1ccc(CC2=NCCN2)cc1,0.994 ± 0.066,1.04 ± 0.075,0.9775 ± 0.00071,0.952 ± 0.082,1.01 ± 0.12
CCCCCCCCCCCCC[N+](C)(C)Cc1ccccc1,0.848 ± 0.095,0.743 ± 0.028,0.96 ± 0.057,0.725 ± 0.15,0.562 ± 0.074
COc1ccc2c(c1)OCC(Cc1ccc(OC)c(O)c1)C2=O (stereo not given),0.937 ± 0.0099,0.847 ± 0.043,1.09 ± 0.035,0.707 ± 0.13,0.883 ± 0.047
COc1cc2c(cc1OC)C(=O)OC2,0.982 ± 0.054,1.12,1.025 ± 0.0071,1.22 ± 0.014,1.06 ± 0.014
O=c1c2cc(O)c(O)cc2oc2cc(O)c([C@@H]3O[C@H](CO)[C@@H](O)[C@H](O)[C@H]3O)c(O)c12,1.09 ± 0.13,1.045 ± 0.0071,1.05 ± 0.035,0.988 ± 0.06,0.957 ± 0.061
CC(N)CCCC(C)(C)O (stereo not given),1.01 ± 0.092,0.955 ± 0.078,0.933 ± 0.022,1.03 ± 0.021,1.04 ± 0.035
O=C(NCO)c1cccnc1,0.952 ± 0.027,0.921 ± 0.022,1.04 ± 0.028,1.02 ± 0.13,0.959 ± 0.013
O=C(OCC(O)CO)c1ccccc1Nc1ccnc2cc(Cl)ccc12 (stereo not given),0.984 ± 0.037,1.015 ± 0.0071,1.02 ± 0.021,0.954 ± 0.15,0.922 ± 0.044
O=C(O)c1cn(C2CC2)c2cc(N3CCNCC3)c(F)cc2c1=O,0.964 ± 0.037,0.988 ± 0.015,1.03 ± 0.021,1.05 ± 0.078,1.07 ± 0.014
CCN(CCO)CCCC(C)Nc1ccnc2cc(Cl)ccc12 (stereo not given),1.05 ± 0.097,0.998 ± 0.1,0.986 ± 0.0057,1.02 ± 0.076,1.045 ± 0.0071
CC(C)(C)NCC(O)COc1cccc2c1CC(O)C(O)C2 (stereo not given),1.05 ± 0.11,0.929 ± 0.015,1.04 ± 0.028,1.02 ± 0.15,0.996 ± 0.063
CCCCNS(=O)(=O)c1ccccc1 [N-butylbenzenesulphonamide (AB2)],0.978 ± 0.19,1 ± 0.022,0.964 ± 0.052,0.908 ± 0.13,0.919 ± 0.14
CC(=O)OC1CCC2(C)C3=C(CC[C@H]2C1(C)C)[C@@]1(C)CC[C@@H]([C@@H](C)CCC=C(C)C)[C@]1(C)CC3 (stereo not given in full),1.04 ± 0.097,1 ± 0.064,0.961 ± 0.0014,1.06 ± 0.17,1.11 ± 0.014
CN(C)CCOC(C)(c1ccccc1)c1ccccn1 (stereo not given),1.1 ± 0.2,0.947 ± 0.1,1.04 ± 0.042,0.999 ± 0.016,1.04 ± 0.014
CC1(C)C(=O)C=CC2(C)C1C=CC1(C)C2CCC2(C)C(c3ccoc3)OC(=O)C3OC312 (stereo not given),1.07 ± 0.042,1.1 ± 0.13,1.05,1.01 ± 0.1,0.964 ± 0.094
C[C@H](CCC(=O)O)[C@H]1CC[C@H]2[C@@H]3CC[C@@H]4C[C@H](O)CC[C@]4(C)[C@H]3CC[C@]12C,1.11 ± 0.11,1.17 ± 0.15,1.04 ± 0.028,1.21 ± 0.11,1.16 ± 0.014
C=C1CCC(C2CC(=O)OC2=O)C(=O)CCC2C1CC2(C)C (stereo not given),1.01 ± 0.049,1.04 ± 0.09,0.958 ± 0.0085,1.01 ± 0.19,0.901 ± 0.018
CNCc1ccccc1,1.03 ± 0.014,1.125 ± 0.0071,1.03 ± 0.021,1.03 ± 0.067,1.045 ± 0.0071
CC(=O)OC(C)(C)[C@@H]1Cc2cc3ccc(=O)oc3cc2O1,1.06 ± 0.014,1.1 ± 0.014,1.03 ± 0.062,0.896 ± 0.039,0.944 ± 0.077
CC(Oc1ccccc1)C(=O)N[C@@H]1C(=O)N2[C@@H]1SC(C)(C)[C@@H]2C(=O)O (stereo not given in full),0.97 ± 0.032,0.928 ± 0.022,0.9865 ± 0.00071,1.07 ± 0.071,1.065 ± 0.0071
CC(=O)OCC[N+](C)(C)C,0.987 ± 0.15,0.998 ± 0.059,0.982 ± 0.014,1.01 ± 0.023,0.992 ± 0.012
C=CC1=C(C)/C(=C/c2[nH]c(Cc3[nH]c(/C=C4\NC(=O)C(C)=C4C=C)c(C)c3CCC(=O)O)c(CCC(=O)O)c2C)NC1=O,1.04 ± 0.087,1.03,0.98 ± 0.018,0.964 ± 0.15,0.936 ± 0.018
